Test results as given in the supplement of paper PMC7411054.

Experiments:
Assay in all cases: phenotypically active (imaging signature differs from DMSO and reproducible) at any of 0.3-9 uM (binary (1 = active, 0 = inactive)); higher = active
Settings in all cases: treatment time: 24 h
A549-ACTB-RAB5A = test system: A549-ACTB-RAB5A
Method in brief: (§1)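 The reporter lines, fifteen in total and built by gene editing in A549, HepG2 and WPMY1 cells, used BFP for segmentation alongside GFP and RFP/FusionRed markers. Each was treated at 0.3, 1, 3 or 9 µM for 24 h in four wells and then imaged live, with live-cell features normalised to solvent control wells. Deviation meant ≥3 of 4 wells beyond the 95th percentile of control Euclidean distances; reproducibility meant a median replicate Pearson correlation above the 95th percentile of non-replicates. Only conditions meeting both were scored as phenotypically active.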

A549-CANX-COX4 = test system: A549-CANX-COX4
Method in brief: as §1

A549-GM130-SQSTM1 = test system: A549-GM130-SQSTM1
Method in brief: as §1

A549-TP53BP1-CLTA = test system: A549-TP53BP1-CLTA
Method in brief: as §1

A549-TUBA1B-RELA = test system: A549-TUBA1B-RELA
Method in brief: as §1

HepG2-ACTB-RAB5A = test system: HepG2-ACTB-RAB5A
Method in brief: as §1

HepG2-CANX-COX4 = test system: HepG2-CANX-COX4
Method in brief: as §1

HepG2-GM130-SQSTM1 = test system: HepG2-GM130-SQSTM1
Method in brief: as §1

HepG2-TP53BP1-CLTA = test system: HepG2-TP53BP1-CLTA
Method in brief: as §1

HepG2-TUBA1B-RELA = test system: HepG2-TUBA1B-RELA
Method in brief: as §1

WPMY1-ACTB-RAB5A = test system: WPMY1-ACTB-RAB5A
Method in brief: as §1

WPMY1-CANX-COX4 = test system: WPMY1-CANX-COX4
Method in brief: as §1

WPMY1-GM130-SQSTM1 = test system: WPMY1-GM130-SQSTM1
Method in brief: as §1

WPMY1-TP53BP1-CLTA = test system: WPMY1-TP53BP1-CLTA
Method in brief: as §1

WPMY1-TUBA1B-RELA = test system: WPMY1-TUBA1B-RELA
Method in brief: as §1

Measured: phenotypically active

Brc1c(NC2=NCCN2)ccc2nccnc12 [brimonidine]
inactive: A549-ACTB-RAB5A 0 | A549-CANX-COX4 0 | A549-GM130-SQSTM1 0 | A549-TP53BP1-CLTA 0 | A549-TUBA1B-RELA 0 | HepG2-ACTB-RAB5A 0 | HepG2-CANX-COX4 0 | HepG2-GM130-SQSTM1 0 | HepG2-TP53BP1-CLTA 0 | HepG2-TUBA1B-RELA 0 | WPMY1-ACTB-RAB5A 0 | WPMY1-CANX-COX4 0 | WPMY1-GM130-SQSTM1 0 | WPMY1-TP53BP1-CLTA 0 | WPMY1-TUBA1B-RELA 0

Nc1ncnc2c1cnn2-c1ccccc1
inactive: A549-ACTB-RAB5A 0 | A549-CANX-COX4 0 | A549-GM130-SQSTM1 0 | A549-TP53BP1-CLTA 0 | A549-TUBA1B-RELA 0 | HepG2-ACTB-RAB5A 0 | HepG2-CANX-COX4 0 | HepG2-GM130-SQSTM1 0 | HepG2-TP53BP1-CLTA 0 | HepG2-TUBA1B-RELA 0 | WPMY1-ACTB-RAB5A 0 | WPMY1-CANX-COX4 0 | WPMY1-GM130-SQSTM1 0 | WPMY1-TP53BP1-CLTA 0 | WPMY1-TUBA1B-RELA 0

CC(C)C1=CC2=CCC3[C@](C)(CCC[C@]3(C)C(=O)O)C2CC1 (stereo not given in full) [Abietic Acid]
inactive: A549-ACTB-RAB5A 0 | A549-CANX-COX4 0 | A549-GM130-SQSTM1 0 | A549-TP53BP1-CLTA 0 | A549-TUBA1B-RELA 0 | HepG2-ACTB-RAB5A 0 | HepG2-CANX-COX4 0 | HepG2-GM130-SQSTM1 0 | HepG2-TP53BP1-CLTA 0 | HepG2-TUBA1B-RELA 0 | WPMY1-ACTB-RAB5A 0 | WPMY1-CANX-COX4 0 | WPMY1-GM130-SQSTM1 0 | WPMY1-TP53BP1-CLTA 0 | WPMY1-TUBA1B-RELA 0

CC(C)(C)NC[C@H](O)c1ccc(O)c(CO)c1 [levalbuterol]
inactive: A549-ACTB-RAB5A 0 | A549-CANX-COX4 0 | A549-GM130-SQSTM1 0 | A549-TP53BP1-CLTA 0 | A549-TUBA1B-RELA 0 | HepG2-ACTB-RAB5A 0 | HepG2-CANX-COX4 0 | HepG2-GM130-SQSTM1 0 | HepG2-TP53BP1-CLTA 0 | HepG2-TUBA1B-RELA 0 | WPMY1-ACTB-RAB5A 0 | WPMY1-CANX-COX4 0 | WPMY1-GM130-SQSTM1 0 | WPMY1-TP53BP1-CLTA 0 | WPMY1-TUBA1B-RELA 0

Brc1c(Br)c(Br)c2[nH]nnc2c1Br
inactive: A549-ACTB-RAB5A 0 | A549-CANX-COX4 0 | A549-GM130-SQSTM1 0 | A549-TP53BP1-CLTA 0 | A549-TUBA1B-RELA 0 | HepG2-ACTB-RAB5A 0 | HepG2-CANX-COX4 0 | HepG2-GM130-SQSTM1 0 | HepG2-TP53BP1-CLTA 0 | HepG2-TUBA1B-RELA 0 | WPMY1-ACTB-RAB5A 0 | WPMY1-CANX-COX4 0 | WPMY1-GM130-SQSTM1 0 | WPMY1-TP53BP1-CLTA 0 | WPMY1-TUBA1B-RELA 0

CC(C(=O)O)c1ccc(C(=O)c2cccs2)cc1 (stereo not given) [suprofen]
inactive: A549-ACTB-RAB5A 0 | A549-CANX-COX4 0 | A549-GM130-SQSTM1 0 | A549-TP53BP1-CLTA 0 | A549-TUBA1B-RELA 0 | HepG2-ACTB-RAB5A 0 | HepG2-CANX-COX4 0 | HepG2-GM130-SQSTM1 0 | HepG2-TP53BP1-CLTA 0 | HepG2-TUBA1B-RELA 0 | WPMY1-ACTB-RAB5A 0 | WPMY1-CANX-COX4 0 | WPMY1-GM130-SQSTM1 0 | WPMY1-TP53BP1-CLTA 0 | WPMY1-TUBA1B-RELA 0

CC[N+](CC)(CCNC(=O)C(=O)NCC[N+](CC)(CC)Cc1ccccc1Cl)Cc1ccccc1Cl [ambenonium]
inactive: A549-ACTB-RAB5A 0 | A549-CANX-COX4 0 | A549-GM130-SQSTM1 0 | A549-TP53BP1-CLTA 0 | A549-TUBA1B-RELA 0 | HepG2-ACTB-RAB5A 0 | HepG2-CANX-COX4 0 | HepG2-GM130-SQSTM1 0 | HepG2-TP53BP1-CLTA 0 | HepG2-TUBA1B-RELA 0 | WPMY1-ACTB-RAB5A 0 | WPMY1-CANX-COX4 0 | WPMY1-GM130-SQSTM1 0 | WPMY1-TP53BP1-CLTA 0 | WPMY1-TUBA1B-RELA 0

CC[C@]12CCCN3CCc4c(n(c5ccccc45)[C@@](O)(C(=O)OC)C1)[C@@H]32 [Vincamine]
inactive: A549-ACTB-RAB5A 0 | A549-CANX-COX4 0 | A549-GM130-SQSTM1 0 | A549-TP53BP1-CLTA 0 | A549-TUBA1B-RELA 0 | HepG2-ACTB-RAB5A 0 | HepG2-CANX-COX4 0 | HepG2-GM130-SQSTM1 0 | HepG2-TP53BP1-CLTA 0 | HepG2-TUBA1B-RELA 0 | WPMY1-ACTB-RAB5A 0 | WPMY1-CANX-COX4 0 | WPMY1-GM130-SQSTM1 0 | WPMY1-TP53BP1-CLTA 0 | WPMY1-TUBA1B-RELA 0

O=C(Cn1ccnc1[N+](=O)[O-])NCc1ccccc1 [benznidazole]
inactive: A549-ACTB-RAB5A 0 | A549-CANX-COX4 0 | A549-GM130-SQSTM1 0 | A549-TP53BP1-CLTA 0 | A549-TUBA1B-RELA 0 | HepG2-ACTB-RAB5A 0 | HepG2-CANX-COX4 0 | HepG2-GM130-SQSTM1 0 | HepG2-TP53BP1-CLTA 0 | HepG2-TUBA1B-RELA 0 | WPMY1-ACTB-RAB5A 0 | WPMY1-CANX-COX4 0 | WPMY1-GM130-SQSTM1 0 | WPMY1-TP53BP1-CLTA 0 | WPMY1-TUBA1B-RELA 0

O=C1CCc2c(ccc3ccccc23)O1 [Splitomicin]
inactive: A549-ACTB-RAB5A 0 | A549-CANX-COX4 0 | A549-GM130-SQSTM1 0 | A549-TP53BP1-CLTA 0 | A549-TUBA1B-RELA 0 | HepG2-ACTB-RAB5A 0 | HepG2-CANX-COX4 0 | HepG2-GM130-SQSTM1 0 | HepG2-TP53BP1-CLTA 0 | HepG2-TUBA1B-RELA 0 | WPMY1-ACTB-RAB5A 0 | WPMY1-CANX-COX4 0 | WPMY1-GM130-SQSTM1 0 | WPMY1-TP53BP1-CLTA 0 | WPMY1-TUBA1B-RELA 0

CCC1(c2ccccc2)C(=O)NCNC1=O [primidone]
inactive: A549-ACTB-RAB5A 0 | A549-CANX-COX4 0 | A549-GM130-SQSTM1 0 | A549-TP53BP1-CLTA 0 | A549-TUBA1B-RELA 0 | HepG2-ACTB-RAB5A 0 | HepG2-CANX-COX4 0 | HepG2-GM130-SQSTM1 0 | HepG2-TP53BP1-CLTA 0 | HepG2-TUBA1B-RELA 0 | WPMY1-ACTB-RAB5A 0 | WPMY1-CANX-COX4 0 | WPMY1-GM130-SQSTM1 0 | WPMY1-TP53BP1-CLTA 0 | WPMY1-TUBA1B-RELA 0

CNC(=O)COC(=O)NCCC1CCN(c2cccc(C)n2)CC1
inactive: A549-ACTB-RAB5A 0 | A549-CANX-COX4 0 | A549-GM130-SQSTM1 0 | A549-TP53BP1-CLTA 0 | A549-TUBA1B-RELA 0 | HepG2-ACTB-RAB5A 0 | HepG2-CANX-COX4 0 | HepG2-GM130-SQSTM1 0 | HepG2-TP53BP1-CLTA 0 | HepG2-TUBA1B-RELA 0 | WPMY1-ACTB-RAB5A 0 | WPMY1-CANX-COX4 0 | WPMY1-GM130-SQSTM1 0 | WPMY1-TP53BP1-CLTA 0 | WPMY1-TUBA1B-RELA 0
